Methyltransferases: Primary Screen for Target Class Profiling of Small Molecule Inhibitors of Methyltransferases. calls only at 40 µM. AID 1745853, 2022. purified enzyme, MTase-Glo SAH luminescence; stronger effect = lower value. 25,000 tested, 3.9% active; call rule not given here
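Each enzyme was assayed with SAM and its substrate. SAH formation detected by MTase-Glo luminescence; single-point 40 uM screen[…].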
* = called active by the depositor; i = inactive; + = active, no number; ! = not active in a repeat. This is one part of a sample in which hits are shown more often than they occur. On the % scale 0 is the no-effect control and ±100 the full control effect.

SMILES	Methyltransferases
O=C(COCC(=O)N1CCN(C(c2ccccc2)c2ccccc2)CC1)Nc1ccc(Cl)cc1C(=O)O	+
CC1(C(=O)NCc2ccccc2)Cn2c(cc3ccccc32)C(=O)N1Cc1cccc(F)c1 (stereo not drawn)	i
CC1(C(=O)NC2CCCCCCC2)Cn2c(cc3occc32)C(=O)N1Cc1cccnc1 (stereo not drawn)	i
C=C1CC[C@@H]2[C@](C)(CO)[C@H](O[C@@H]3O[C@H](CO)[C@@H](O)[C@H](O)[C@H]3O)CC[C@@]2(C)[C@@H]1C/C=C1/C(=O)OC[C@H]1O	i
COc1cc(/C=C/CO)ccc1O[C@@H]1O[C@H](CO)[C@@H](O)[C@H](O)[C@H]1O	i
CC(C)(C)CC(C)(C)c1ccc(OCCOCC[N+](C)(C)Cc2ccccc2)cc1	+
COc1ccc(N2CCN(c3nc(C(=O)NCc4cccc(C)c4)cs3)CC2)cc1	i
CC(C)N(CCC(=O)c1ccc2ccccc2c1)Cc1ccccc1	+!
O=C(Cn1ccc2cc(S(=O)(=O)N3CCCC3)ccc21)NCCc1ccc(Cl)cc1	i
COc1cccc(C(=O)COc2cc(O)c3c(=O)cc(-c4ccccc4)oc3c2)c1	i
CC12CCC3c4ccc(O)cc4CCC3C1CCC2OC1OC(C(=O)O)C(O)C(O)C1O (stereo not drawn)	i
Cc1cc2[nH]c(=O)[nH]c2cc1S(=O)(=O)NCCc1ccccc1	i
CC(C)CN1CC(COc2ccc3ccccc3c2)Oc2ccnc(-c3ccc(OCC(=O)O)cc3)c2C1=O (stereo not drawn)	i
CC(=O)Nc1ccc(Nc2nc3c(S(=O)(=O)c4ccc(Br)cc4)nnn3c3ccccc23)cc1	i
COc1ccc(CN2C(=O)c3ccc(-c4ccccc4)n3CC2(C)C(=O)NC2CCCCCC2)cc1 (stereo not drawn)	i
COc1ccc2cc3n(c2c1)CC(C)(C(=O)NC1CCCC1)N(Cc1ccccc1Cl)C3=O (stereo not drawn)	i
COC(=O)C1=CO[C@@H](O[C@@H]2O[C@H](CO)[C@@H](O)[C@H](O)[C@H]2O)[C@@H]2[C@@H](CO)[C@@H](O)C(O)[C@H]12 (stereo partly drawn)	i
CCOC(=O)c1cc2n(n1)CC(C)(C(=O)NCCC(C)C)N(Cc1ccc(F)cc1)C2=O (stereo not drawn)	i
CCCN1C(=O)c2cc(C(=O)NCc3ccccc3OCC)nn2CC1(C)C(=O)NC1CCCC1 (stereo not drawn)	i
C=C1C(=O)OC2C1CCC1(C)C(O)CC=C(C)C21 (stereo not drawn)	+
COc1ccc(CN2C(=O)c3ccc(-c4ccco4)n3CC2(C)C(=O)NC2CCCCC2)cc1OC (stereo not drawn)	i
CC(C)COC(=O)c1ccc2c(c1)C1C=CCC1C(c1ccc(Cl)cc1)N2 (stereo not drawn)	i
Cc1noc(C)c1-c1cc(-c2ccncc2)cn2cncc12	i
COC(=O)N1CCN(Cc2cccc(NC(=O)Nc3ccc(C)nc3)c2F)CC1	i
CCC(C)NC(=O)c1ccc2c(=O)n(CC(C)C)c3nn(CC(=O)Nc4ccccc4)c(=O)n3c2c1 (stereo not drawn)	i
SMILES	Methyltransferases
O=C(/C=C/c1ccc(O)cc1)OCC1=CC2OC(=O)C3=CO[C@@H](O[C@@H]4O[C@H](CO)[C@@H](O)[C@H](O)[C@H]4O)[C@H]1[C@@H]32 (stereo partly drawn)	i
COCCCNC(=O)C1(C)Cn2nc(-c3ccccc3)cc2C(=O)N1c1cccc(SC)c1 (stereo not drawn)	i
CNC(=O)c1ccccc1Nc1nc(Nc2ccc3c(c2OC)CCCC(N2CCN(CCO)CC2)C3)ncc1Cl (stereo not drawn)	+
CN1C(=O)c2cc3ccccc3n2CC1(C)C(=O)NCC(=O)NCc1ccccc1 (stereo not drawn)	i
COC(C)(C)CCn1nc(Nc2c(C)cccc2C)c2cnc(Nc3ccc(OCCN4CCCC4)c(F)c3)nc21	+
COc1cc(/C=C/C(=O)OC2CC(C)=C(C(=O)O)/C2=C/CO[C@@H]2O[C@H](CO)[C@@H](O)[C@H](O)[C@H]2O)ccc1O (stereo partly drawn)	i
COC(=O)c1ncn2c1C(=O)N(Cc1ccc(OC)c(OC)c1)C(C)(C(=O)NC1CCCCCC1)C2 (stereo not drawn)	i
O=C(Cn1nc2n(Cc3ccc(F)cc3)c(=O)c3ccccc3n2c1=O)c1ccccc1	i
Cc1nc(Nc2n[nH]c3c2CN(C(=O)N[C@H](CN(C)C)c2ccccc2)C3(C)C)c2sccc2n1	+
O=c1cc(-c2ccccc2)c2ccc(OCc3ccc(F)cc3Cl)cc2o1	i
COc1cccc(S(=O)(=O)N2CCC3(CCCCO3)CC2)c1	i
OC[C@H]1O[C@@H](O[C@H]2[C@H](OCc3ccccc3)O[C@H](CO[C@@H]3OC[C@@H](O)[C@H](O)[C@H]3O)[C@@H](O)[C@@H]2O)[C@H](O)[C@@H](O)[C@@H]1O	i
CC(=O)O[C@@H]1[C@@H](OC(=O)/C=C/c2ccccc2)[C@@H](OC(C)=O)[C@H](O[C@H]2[C@@H]3C=CO[C@@H](O[C@@H]4O[C@H](CO)[C@@H](O)[C@H](O)[C@H]4O)[C@@H]3[C@@]3(CO)O[C@@H]23)O[C@H]1C	i
NC1(Cc2ccc(Cl)cc2)CCN(c2ncnc3[nH]ccc23)CC1	+
CCOc1ccc(CN2C(=O)c3cc4oc(C)cc4n3CC2(C)C(=O)NC2CCCCCCC2)cc1 (stereo not drawn)	i
O=S(=O)(Nc1cc(Cl)c(Oc2cnc3ccccc3c2)c(Cl)c1)c1ccc(Cl)cc1Cl	+
COc1ccc(O)c(CN2CCCC(Nc3ccc(F)cc3)C2)c1 (stereo not drawn)	i
Cn1cc(-c2ccc3c(n2)CN(Cc2ccc(F)cc2)C(=O)CO3)cn1	i
CCCN1C(=O)c2cc(C(=O)NCCc3ccc(SC)cc3)nn2CC1(C)C(=O)NC1CCCC1 (stereo not drawn)	i
CCc1ccc(S(=O)(=O)c2nnn3c2nc(NCC2CCCO2)c2cc(Cl)ccc23)cc1 (stereo not drawn)	i
O=C(c1ccc2c(=O)nc3c(-c4cccc(F)c4)n[nH]n3c2c1)N1CCN(c2ccccc2F)CC1	i
COc1cc(N2CCC(N(C)C)CC2)ccc1Nc1ncc(Cl)c(Nc2ccccc2P(C)(C)=O)n1	+
CCCn1c(=O)c2ccc(C(=O)NC3CCCC3)cc2n2c(SCC(=O)Nc3cccc(C)c3)nnc12	i
COc1ccc2c(c1)CCC1C2CC[C@@]2(C)C1CC[C@@H]2NCCCCCCN1C(=O)CCC1=O (stereo partly drawn)	i
O=C(NC1CCCC1)c1ccc2c(=O)n(Cc3ccccc3)c3nn(Cc4cccc(F)c4)c(=O)n3c2c1	i
SMILES	Methyltransferases
COc1ccc(CCO[C@@H]2O[C@H](CO[C@@H]3OC[C@H](O)[C@H](O)[C@H]3O)[C@@H](O)[C@H](O)[C@H]2O)cc1	+
CC1CCC(NC(=O)Cn2ccc3cc(S(=O)(=O)N4CCCC4)ccc32)CC1 (stereo not drawn)	i
COc1ccc(-c2cnc3n[nH]c(-c4ccccc4C)c3n2)cn1	i
COc1ccc(C2Oc3c(OC)cc(CCCO)cc3C2COC2OC(CO)C(O)C(O)C2O)cc1OC (stereo not drawn)	i
O=C(NCCCc1ccccc1)C1CCC(CNS(=O)(=O)c2cccc3nsnc23)CC1 (stereo not drawn)	i
O=C(NCc1ccncc1)c1ccc(-c2ccsc2)nc1	i
COc1ccc(C(=O)Cn2nc3n(C)c(=O)c4ccc(C(=O)NC5CCCC5)cc4n3c2=O)cc1	i
Cc1ccc(S(=O)(=O)NCCn2c(CCc3ccccc3)nc3ccccc32)c(C)c1	i
C=C1C(=O)O[C@@H]2/C=C(\C)CC/C=C(\C)CC[C@@H]12	i
CCCCOC(=O)COc1ccc2c(-c3ccccc3)cc(=O)oc2c1	i
CCCn1c(=O)c2ccccc2n2c(=O)n(Cc3ccc(F)cc3Cl)nc12	i
CCOC(=O)CNC(=O)C1(C)Cn2nc(C(=O)OCC)cc2C(=O)N1c1ccc(Cl)cc1 (stereo not drawn)	i

Source: PubChem BioAssay (National Center for Advancing Translational Sciences (NCATS))
